Test results reported in PubChem BioAssay (NCI).
Several values for one entry are separate records, joined by “and”; a condition that tells them apart may be missing. Equal values may be shown once. This is part of a sample that, as a whole, favours compounds with a hit. Of some 83,000 tested, about 20% had one in any assay.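 48-hour exposure, single concentration, 96-well plates; percent growth endpoint where 0 means no net growth. Active: below 10.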 Unmarked numbers belong to inactive results. Activity calls are given as the source filed them.

These molecules were tested on HL-60(TB) leukemia (assay: NCI-60 one-dose screen, 48 h (100 = growth as untreated, 0 = no growth, -100 = all killed)). Details: 10 µM unless noted.
In the case of `COC(=O)[C@]12CC[C@@H](C)[C@H](C)[C@@H]1C1=CC[C@@H]3[C@@]4(C)C(C=O)=C[C@@](C)(COC(C)=O)[C@@H]4[C@H](O)C[C@@]3(C)[C@]1(C)CC2`, the growth is reported as -24.7% (active).
`CCOc1ccc2nc3cc(N)ccc3c(N)c2c1` was tested, and the growth was 117% and 86.7%.
`CC(C)(C)NC(=O)C(OC(=O)C1CCc2cc(F)ccc2O1)c1ccccc1Cl` (configuration not stated) was tested, and the growth was 103%.
With `Cc1ccc(/C=N/Nc2nc(Nc3ccccc3)nc(-n3nc(C)cc3C)n2)cc1` the growth was 53.3%.
For `COc1ccc(-n2nnc(C(=O)NCCc3c[nH]c4ccc(F)cc34)c2C)cc1`, the growth was 86.9%.
`CCOc1ccc2sc(NS(=O)(=O)c3ccc(N)cc3)nc2c1` showed a growth of 94.7%.
With `C=C(C)[C@@H]1CC[C@]2(COCCC#N)CC[C@]3(C)[C@H](CC[C@@H]4[C@@]5(C)Cc6c([nH]c7ccccc67)C(C)(C)[C@@H]5CC[C@]43C)[C@@H]12` the growth was 101%.
For `CCN(CC)CCNc1ccc(C)c2sc3ccccc3c(=O)c12` (tested in a mixture with another compound), the growth was 10.1% and 15.3%.
For `C=CCc1cc(C(C)=O)cc(OC)c1O`, the growth was 71.1%.
`Cc1cc(/C=C\c2ccc3ccccc3[n+]2C)c(O)c2ncccc12` was tested, and the growth was -22.4% (active).
`COc1cccc(NC(=O)c2cccc(-c3cc(=O)c4c(OC)c(OC)c(OC)cc4o3)c2)c1` showed a growth of 68.7%.
Work on `O=C1Nc2ccccc2SC1c1ccccc1Cl` (configuration not stated) yielded a growth of 71%.
`O=[N+]([O-])c1ccc(N/N=C(/C(=N/Nc2ccc([N+](=O)[O-])cc2)c2ccccc2)c2ccccc2)cc1` gave a growth of 117%.
For `N#Cc1cnc(NCCc2ccncc2)nc1-n1cnc2ccccc21`, the growth was 37.7%.
`COc1ccc(C2NC(=O)Nc3ccccc32)c(OC)c1` (configuration not stated) was tested, and the growth was 93.2%.
In the case of `O/N=C/c1ccc(O)cc1O`, the growth is reported as 96.9%.
For `CCN(CC)CCC(CNc1ccnc2cc(Cl)ccc12)c1ccc(OC)cc1` (configuration not stated), the growth was 63.7% and 61.7%.
Work on `COc1ccccc1NC(=O)N=Nc1c(O)[nH]c2ccccc12` yielded a growth of 93.8%.
With `CCCCCCCCCCCCCCNc1nc(CO)ncc1-c1ccc(C(F)(F)F)cc1` the growth was 99.1%.
For `CO[C@]12C=C/C(=C(/C(=O)OCc3cccnc3)C(=O)CCCCCCCC[C@@]3(OC)C=C/C(=C(/C(=O)OCc4cccnc4)C(=O)CCCCCCCC1)O3)O2`, the growth was -20.2% (active).
For `O=C(Nc1ccc(OS(=O)(=O)Cc2ccccc2)cc1)C12CC3CC(CC(C3)C1)C2`, the growth was 60.5%.
Work on `COc1ccc(OC)c(C(=O)/C=C/c2cc3c(c(OC)c2OC)OCO3)c1` yielded a growth of 48.6%.
For `O=C(Nc1ccccc1)OCC(CN1CCCCC1)OC(=O)Nc1ccccc1` (configuration not stated), the growth was 69.3% and 95%.
`CCCCCCCCCCNCCSS(=O)(=O)O` gave a growth of 79%.
For `CCOc1nc(-c2ccccc2)cc2c(O)c(C(=O)N/N=C/c3ccccc3O)[nH]c(=O)c12`, the growth was 133%.
`CCOc1cc2ncc(C#N)c(Nc3ccc(F)c(Cl)c3)c2cc1NC(=O)CC1CCSS1` (configuration not stated) was tested, and the growth was -33.9% (active).
`COc1ccc(-c2nc3c(c(-c4ccccc4)nn3-c3ccccc3)c(-c3ccc(N4CCOCC4)cc3)c2C#N)cc1` gave a growth of 101%.
`O=C(Nc1ccc(-n2ccc3c(NC(=O)c4ccccc4)ncnc32)cc1)Nc1cccc(Cl)c1Cl` gave a growth of 62.9%.
Work on `COc1ccc(-c2ccccc2)cc1C(=O)c1ccc(-c2ccccc2)cc1` yielded a growth of 71.4%.
`Cc1ccn2cc(Cc3cc(=O)oc4c3ccc3ccccc34)c(=O)nc2c1` gave a growth of 86.1%.
With `COc1cccc(C2=NN(C(C)=O)C(c3cc(OC)c(OC)c(OC)c3)C2)c1` (configuration not stated) the growth was -17.8% (active).
`CN1C(=O)/C(=C/c2cn(-c3ccccc3)nc2-c2ccccc2)SC1=S` was tested, and the growth was 109%.
`Cc1ccccc1NC(=O)c1sc2nc(C)c(C(=O)/C=C/c3ccccc3)cc2c1N` was tested, and the growth was 8.8% (active).
For `CCc1onc(-c2ccc(OC)cc2)c1-c1ccccc1OCCN(CC)CC`, the growth was 82.6%.
With `Cc1c2ccccc2c(C)c2c1ccc1ccccc12` the growth was 69.9%.
In the case of `COc1ccc(S(=O)(=O)c2ccc(F)cc2)cc1`, the growth is reported as 105%.
With `CCCCn1c(=O)c(C2CNC(=O)c3ccccc3N2)cc2ccccc21` (configuration not stated) the growth was 96.7%.
